Experimental data taken from PubChem BioAssay AID1159580 (chemical genetic matrix, 2015).
The whole screen tested about 5,500 compounds, of which about 2,000 (36%) were called active. Roughly 18% stayed inconclusive and do not appear here. No stated cut-off is given here; in the data, active means normalized growth mostly below about 0.91 (no sharp cut-off); inconclusive means no clear call, values can overlap the other calls; inactive means mostly above about 0.92. Some of the results follow.

Assay: chemical genetic growth profiling, strain panel (AID 1159580);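 further: tested at 20 µM; growth read once vehicle control cultures reached saturation at 30 °C; 1 = growth at the plate median or of vehicle wells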
Settings: growth OD

Measured: normalized growth

O=C(O)CCC(=O)c1ccc(-c2ccccc2)cc1
active: S. cerevisiae deletion strains, locus YKL009W, strain mrt4, stronger effect = lower value 0.799 | S. cerevisiae deletion strains, locus YLR262C, strain YPT6 (second series), stronger effect = lower value 0.765 | S. cerevisiae deletion strains, locus YNL183C, strain NPR1, stronger effect = lower value 0.724 | S. cerevisiae deletion strains, locus YNL271C, strain bni1, stronger effect = lower value 0.909 | S. cerevisiae deletion strains, locus YNL298W, strain CLA4, stronger effect = lower value 0.826 | S. cerevisiae deletion strains, locus YOR231W, strain MKK1, stronger effect = lower value 0.724 | S. cerevisiae deletion strains, locus YPL256C, strain CLN2, stronger effect = lower value 0.78
inactive: S. cerevisiae deletion strains, locus YKL068W, stronger effect = lower value 1 | S. cerevisiae deletion strains, locus YKL085W, strain MDH1 (second series), stronger effect = lower value 0.939 | S. cerevisiae deletion strains, locus YKL085W, strain MDH1, stronger effect = lower value 0.939 | S. cerevisiae deletion strains, locus YKL160W, strain elf1, stronger effect = lower value 0.961 | S. cerevisiae deletion strains, locus YKL190W, strain CNB1, stronger effect = lower value 0.996 | S. cerevisiae deletion strains, locus YKR001C, strain vps1, stronger effect = lower value 0.92 | S. cerevisiae deletion strains, locus YKR026C, strain gcn3, stronger effect = lower value 0.944 | S. cerevisiae deletion strains, locus YKR091W, strain srl3, stronger effect = lower value 0.979 | S. cerevisiae deletion strains, locus YLL001W, strain dnm1, stronger effect = lower value 0.947 | S. cerevisiae deletion strains, locus YLL026W, stronger effect = lower value 0.989 | S. cerevisiae deletion strains, locus YLL041C, strain sdh2, stronger effect = lower value 0.979 | S. cerevisiae deletion strains, locus YLR027C, strain aat2, stronger effect = lower value 0.978 | S. cerevisiae deletion strains, locus YLR039C, strain RIC1, stronger effect = lower value 0.855 | S. cerevisiae deletion strains, locus YLR058C, strain SHM2, stronger effect = lower value 0.978 | S. cerevisiae deletion strains, locus YLR102C, strain apc9, stronger effect = lower value 0.981 | S. cerevisiae deletion strains, locus YLR113W, strain HOG1, stronger effect = lower value 0.865 | S. cerevisiae deletion strains, locus YLR221C, strain rsa3, stronger effect = lower value 0.997 | S. cerevisiae deletion strains, locus YLR258W, strain gsy2, stronger effect = lower value 1 | S. cerevisiae deletion strains, locus YLR262C, strain YPT6, stronger effect = lower value 0.821 | S. cerevisiae deletion strains, locus YLR268W, strain sec22, stronger effect = lower value 0.894 | S. cerevisiae deletion strains, locus YLR320W, strain mms22, stronger effect = lower value 1.01 | S. cerevisiae deletion strains, locus YLR330W, strain CHS5, stronger effect = lower value 0.994 | S. cerevisiae deletion strains, locus YLR342W, strain FKS1 (second series), stronger effect = lower value 0.986 | S. cerevisiae deletion strains, locus YLR342W, strain FKS1, stronger effect = lower value 0.934 | S. cerevisiae deletion strains, locus YLR357W, strain rsc2, stronger effect = lower value 0.903 | S. cerevisiae deletion strains, locus YLR370C, strain arc18, stronger effect = lower value 0.984 | S. cerevisiae deletion strains, locus YLR371W, strain rom2, stronger effect = lower value 0.962 | S. cerevisiae deletion strains, locus YLR384C, strain iki3, stronger effect = lower value 0.964 | S. cerevisiae deletion strains, locus YLR418C, strain cdc73, stronger effect = lower value 0.902 | S. cerevisiae deletion strains, locus YML016C, strain PPZ1, stronger effect = lower value 0.988 | S. cerevisiae deletion strains, locus YML032C, strain rad52, stronger effect = lower value 0.938 | S. cerevisiae deletion strains, locus YML120C, strain ndi1, stronger effect = lower value 0.971 | S. cerevisiae deletion strains, locus YML124C, strain tub3, stronger effect = lower value 0.981 | S. cerevisiae deletion strains, locus YMR058W, strain fet3, stronger effect = lower value 0.978 | S. cerevisiae deletion strains, locus YMR078C, strain ctf18, stronger effect = lower value 0.963 | S. cerevisiae deletion strains, locus YMR125W, strain sto1, stronger effect = lower value 0.979 | S. cerevisiae deletion strains, locus YMR129W, stronger effect = lower value 0.987 | S. cerevisiae deletion strains, locus YMR205C, strain PFK2, stronger effect = lower value 0.974 | S. cerevisiae deletion strains, locus YMR223W, strain ubp8, stronger effect = lower value 0.974 | S. cerevisiae deletion strains, locus YMR231W, strain pep5, stronger effect = lower value 0.972 | S. cerevisiae deletion strains, locus YMR263W, strain SAP30, stronger effect = lower value 0.972 | S. cerevisiae deletion strains, locus YMR307W, strain GAS1, stronger effect = lower value 0.939 | S. cerevisiae deletion strains, locus YNL067W, strain RPL9B, stronger effect = lower value 0.957 | S. cerevisiae deletion strains, locus YNL071W, strain lat1, stronger effect = lower value 0.951 | S. cerevisiae deletion strains, locus YNL128W, strain TEP1, stronger effect = lower value 0.982 | S. cerevisiae deletion strains, locus YNL153C, strain GIM3, stronger effect = lower value 0.985 | S. cerevisiae deletion strains, locus YNL209W, strain ssb2, stronger effect = lower value 0.993 | S. cerevisiae deletion strains, locus YNL233W, strain BNI4, stronger effect = lower value 0.97 | S. cerevisiae deletion strains, locus YNL248C, strain rpa49, stronger effect = lower value 0.993 | S. cerevisiae deletion strains, locus YNL250W, strain rad50, stronger effect = lower value 0.977 | S. cerevisiae deletion strains, locus YNL307C, strain MCK1, stronger effect = lower value 0.963 | S. cerevisiae deletion strains, locus YNL322C, strain KRE1 (second series), stronger effect = lower value 0.97 | S. cerevisiae deletion strains, locus YNL322C, strain KRE1, stronger effect = lower value 0.998 | S. cerevisiae deletion strains, locus YNR049C, strain mso1, stronger effect = lower value 0.987 | S. cerevisiae deletion strains, locus YNR052C, strain pop2, stronger effect = lower value 0.972 | S. cerevisiae deletion strains, locus YOL006C, strain TOP1, stronger effect = lower value 0.889 | S. cerevisiae deletion strains, locus YOL012C, strain htz1 0.779 | S. cerevisiae deletion strains, locus YOL147C, strain pex11, stronger effect = lower value 0.98 | S. cerevisiae deletion strains, locus YOR001W, strain rrp6, stronger effect = lower value 0.955 | S. cerevisiae deletion strains, locus YOR061W, strain CKA2, stronger effect = lower value 0.956 | S. cerevisiae deletion strains, locus YOR069W, strain VPS5, stronger effect = lower value 0.987 | S. cerevisiae deletion strains, locus YOR070C, strain gyp1, stronger effect = lower value 0.988 | S. cerevisiae deletion strains, locus YOR080W, strain dia2, stronger effect = lower value 0.979 | S. cerevisiae deletion strains, locus YOR083W, strain WHI5, stronger effect = lower value 0.953 | S. cerevisiae deletion strains, locus YOR106W, strain vam3, stronger effect = lower value 0.935 | S. cerevisiae deletion strains, locus YOR136W, strain idh2, stronger effect = lower value 0.968 | S. cerevisiae deletion strains, locus YOR144C, strain elg1, stronger effect = lower value 0.972 | S. cerevisiae deletion strains, locus YOR184W, strain ser1, stronger effect = lower value 0.905 | S. cerevisiae deletion strains, locus YOR265W, strain rbl2, stronger effect = lower value 0.996 | S. cerevisiae deletion strains, locus YOR270C, strain vph1, stronger effect = lower value 0.95 | S. cerevisiae deletion strains, locus YOR290C, strain snf2, stronger effect = lower value 0.978 | S. cerevisiae deletion strains, locus YOR316C, strain cot1, stronger effect = lower value 0.984 | S. cerevisiae deletion strains, locus YPL051W, strain arl3, stronger effect = lower value 0.958 | S. cerevisiae deletion strains, locus YPL055C, strain LGE1, stronger effect = lower value 0.973 | S. cerevisiae deletion strains, locus YPL078C, strain atp4, stronger effect = lower value 0.941 | S. cerevisiae deletion strains, locus YPL106C, strain sse1, stronger effect = lower value 1.06 | S. cerevisiae deletion strains, locus YPL240C, strain hsp82, stronger effect = lower value 0.999 | S. cerevisiae deletion strains, locus YPL241C, strain CIN2, stronger effect = lower value 0.996 | S. cerevisiae deletion strains, locus YPR119W, strain clb2, stronger effect = lower value 0.972 | S. cerevisiae deletion strains, locus YPR141C, strain kar3, stronger effect = lower value 1.01 | S. cerevisiae deletion strains, locus YPR163C, strain tif3, stronger effect = lower value 0.967 | S. cerevisiae deletion strains, locus YPR167C, strain met16, stronger effect = lower value 0.967 | S. cerevisiae deletion strains, strain wtn01, stronger effect = lower value 0.932 | S. cerevisiae strains, strain wild type, stronger effect = lower value 0.99
